The supplement of paper PMC11732987, “Enantioselective OTUD7B fragment discovery through chemoproteomics screening and high-throughput optimisation” (Communications Chemistry, 2025)

Assays:
Assay in all cases: log2 ratio of Biotin-Ahx-Ub-VS probe labelling (fragment/DMSO); higher = less target engagement (more negative = stronger competition), active = hit call of the paper (q ≤ 0.05, log2 ratio ≤ -1)
Settings in all cases: compound concentration: 200 uM; treatment time: 3 h
USP19 = target: T1, USP19 (UniProt O94966)
T1 sequence (whole entry): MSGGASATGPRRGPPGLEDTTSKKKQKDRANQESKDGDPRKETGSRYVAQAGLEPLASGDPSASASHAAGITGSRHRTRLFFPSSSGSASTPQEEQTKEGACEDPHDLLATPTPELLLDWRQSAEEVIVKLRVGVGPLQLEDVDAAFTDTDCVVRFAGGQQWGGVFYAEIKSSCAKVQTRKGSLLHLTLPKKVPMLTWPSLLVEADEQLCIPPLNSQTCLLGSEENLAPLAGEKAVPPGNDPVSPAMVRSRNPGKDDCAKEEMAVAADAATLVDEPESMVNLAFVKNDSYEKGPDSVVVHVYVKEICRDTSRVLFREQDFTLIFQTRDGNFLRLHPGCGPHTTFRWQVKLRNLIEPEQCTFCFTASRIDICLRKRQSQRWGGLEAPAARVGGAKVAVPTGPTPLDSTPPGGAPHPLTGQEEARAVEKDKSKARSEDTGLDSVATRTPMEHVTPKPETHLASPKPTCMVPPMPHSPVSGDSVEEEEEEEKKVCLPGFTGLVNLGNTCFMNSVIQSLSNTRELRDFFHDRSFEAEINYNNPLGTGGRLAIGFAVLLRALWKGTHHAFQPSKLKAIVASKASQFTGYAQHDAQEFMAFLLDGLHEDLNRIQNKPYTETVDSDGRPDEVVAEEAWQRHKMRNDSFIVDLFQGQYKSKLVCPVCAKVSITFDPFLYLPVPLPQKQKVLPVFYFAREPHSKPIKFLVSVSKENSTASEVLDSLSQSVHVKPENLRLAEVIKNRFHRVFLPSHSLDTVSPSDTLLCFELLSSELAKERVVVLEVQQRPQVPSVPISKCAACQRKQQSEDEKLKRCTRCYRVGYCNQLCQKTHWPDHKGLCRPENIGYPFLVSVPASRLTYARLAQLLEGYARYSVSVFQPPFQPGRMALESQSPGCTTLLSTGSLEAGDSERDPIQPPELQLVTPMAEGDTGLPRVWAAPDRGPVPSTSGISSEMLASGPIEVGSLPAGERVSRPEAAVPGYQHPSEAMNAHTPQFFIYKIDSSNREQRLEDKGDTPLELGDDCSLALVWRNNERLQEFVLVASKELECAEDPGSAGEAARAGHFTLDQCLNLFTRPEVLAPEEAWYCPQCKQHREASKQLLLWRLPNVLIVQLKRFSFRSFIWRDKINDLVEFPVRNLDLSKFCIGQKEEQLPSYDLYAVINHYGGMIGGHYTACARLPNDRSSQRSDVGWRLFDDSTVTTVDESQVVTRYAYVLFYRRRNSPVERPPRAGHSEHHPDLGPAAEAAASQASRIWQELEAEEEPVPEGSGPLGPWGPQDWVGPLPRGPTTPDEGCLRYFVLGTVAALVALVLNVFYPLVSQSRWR
Summary of the method: (§1)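 Labelling with Biotin-Ahx-Ub-VS (0.5 µM final, 1 h) followed a 3 h triplicate treatment of HEK293T lysate (495 µg per sample, Tris/CHAPS/IGEPAL buffer with protease inhibitors) with fragment at 200 µM or vehicle. Labelled DUBs were NeutrAvidin-enriched, digested with LysC and trypsin, and run by diaPASEF LC-MS/MS. The values, average log2 fragment/vehicle ratios by unpaired t-test, come from global-median-normalised Spectronaut label-free quantities. Proteins with ≥2 unique peptides were used.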

USP22 = target: T2, USP22 (UniProt Q9UPT9)
T2 sequence (whole entry): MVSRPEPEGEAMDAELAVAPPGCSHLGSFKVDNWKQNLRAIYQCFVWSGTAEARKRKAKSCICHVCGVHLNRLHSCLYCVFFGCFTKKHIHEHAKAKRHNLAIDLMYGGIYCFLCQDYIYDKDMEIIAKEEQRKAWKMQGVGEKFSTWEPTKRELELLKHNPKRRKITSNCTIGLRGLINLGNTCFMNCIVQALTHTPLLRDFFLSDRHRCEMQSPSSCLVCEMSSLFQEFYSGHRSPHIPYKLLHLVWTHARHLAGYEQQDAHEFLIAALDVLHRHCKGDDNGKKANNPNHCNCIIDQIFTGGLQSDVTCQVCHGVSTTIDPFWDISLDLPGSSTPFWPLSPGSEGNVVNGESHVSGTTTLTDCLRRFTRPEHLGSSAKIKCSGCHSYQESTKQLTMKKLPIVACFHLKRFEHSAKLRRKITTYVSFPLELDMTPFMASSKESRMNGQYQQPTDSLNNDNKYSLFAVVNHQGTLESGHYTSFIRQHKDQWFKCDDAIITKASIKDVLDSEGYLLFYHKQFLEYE
Summary of the method: as §1

USP24 = USP24 (UniProt Q9UPU5)
Sequence of USP24 (Q9UPU5 whole entry): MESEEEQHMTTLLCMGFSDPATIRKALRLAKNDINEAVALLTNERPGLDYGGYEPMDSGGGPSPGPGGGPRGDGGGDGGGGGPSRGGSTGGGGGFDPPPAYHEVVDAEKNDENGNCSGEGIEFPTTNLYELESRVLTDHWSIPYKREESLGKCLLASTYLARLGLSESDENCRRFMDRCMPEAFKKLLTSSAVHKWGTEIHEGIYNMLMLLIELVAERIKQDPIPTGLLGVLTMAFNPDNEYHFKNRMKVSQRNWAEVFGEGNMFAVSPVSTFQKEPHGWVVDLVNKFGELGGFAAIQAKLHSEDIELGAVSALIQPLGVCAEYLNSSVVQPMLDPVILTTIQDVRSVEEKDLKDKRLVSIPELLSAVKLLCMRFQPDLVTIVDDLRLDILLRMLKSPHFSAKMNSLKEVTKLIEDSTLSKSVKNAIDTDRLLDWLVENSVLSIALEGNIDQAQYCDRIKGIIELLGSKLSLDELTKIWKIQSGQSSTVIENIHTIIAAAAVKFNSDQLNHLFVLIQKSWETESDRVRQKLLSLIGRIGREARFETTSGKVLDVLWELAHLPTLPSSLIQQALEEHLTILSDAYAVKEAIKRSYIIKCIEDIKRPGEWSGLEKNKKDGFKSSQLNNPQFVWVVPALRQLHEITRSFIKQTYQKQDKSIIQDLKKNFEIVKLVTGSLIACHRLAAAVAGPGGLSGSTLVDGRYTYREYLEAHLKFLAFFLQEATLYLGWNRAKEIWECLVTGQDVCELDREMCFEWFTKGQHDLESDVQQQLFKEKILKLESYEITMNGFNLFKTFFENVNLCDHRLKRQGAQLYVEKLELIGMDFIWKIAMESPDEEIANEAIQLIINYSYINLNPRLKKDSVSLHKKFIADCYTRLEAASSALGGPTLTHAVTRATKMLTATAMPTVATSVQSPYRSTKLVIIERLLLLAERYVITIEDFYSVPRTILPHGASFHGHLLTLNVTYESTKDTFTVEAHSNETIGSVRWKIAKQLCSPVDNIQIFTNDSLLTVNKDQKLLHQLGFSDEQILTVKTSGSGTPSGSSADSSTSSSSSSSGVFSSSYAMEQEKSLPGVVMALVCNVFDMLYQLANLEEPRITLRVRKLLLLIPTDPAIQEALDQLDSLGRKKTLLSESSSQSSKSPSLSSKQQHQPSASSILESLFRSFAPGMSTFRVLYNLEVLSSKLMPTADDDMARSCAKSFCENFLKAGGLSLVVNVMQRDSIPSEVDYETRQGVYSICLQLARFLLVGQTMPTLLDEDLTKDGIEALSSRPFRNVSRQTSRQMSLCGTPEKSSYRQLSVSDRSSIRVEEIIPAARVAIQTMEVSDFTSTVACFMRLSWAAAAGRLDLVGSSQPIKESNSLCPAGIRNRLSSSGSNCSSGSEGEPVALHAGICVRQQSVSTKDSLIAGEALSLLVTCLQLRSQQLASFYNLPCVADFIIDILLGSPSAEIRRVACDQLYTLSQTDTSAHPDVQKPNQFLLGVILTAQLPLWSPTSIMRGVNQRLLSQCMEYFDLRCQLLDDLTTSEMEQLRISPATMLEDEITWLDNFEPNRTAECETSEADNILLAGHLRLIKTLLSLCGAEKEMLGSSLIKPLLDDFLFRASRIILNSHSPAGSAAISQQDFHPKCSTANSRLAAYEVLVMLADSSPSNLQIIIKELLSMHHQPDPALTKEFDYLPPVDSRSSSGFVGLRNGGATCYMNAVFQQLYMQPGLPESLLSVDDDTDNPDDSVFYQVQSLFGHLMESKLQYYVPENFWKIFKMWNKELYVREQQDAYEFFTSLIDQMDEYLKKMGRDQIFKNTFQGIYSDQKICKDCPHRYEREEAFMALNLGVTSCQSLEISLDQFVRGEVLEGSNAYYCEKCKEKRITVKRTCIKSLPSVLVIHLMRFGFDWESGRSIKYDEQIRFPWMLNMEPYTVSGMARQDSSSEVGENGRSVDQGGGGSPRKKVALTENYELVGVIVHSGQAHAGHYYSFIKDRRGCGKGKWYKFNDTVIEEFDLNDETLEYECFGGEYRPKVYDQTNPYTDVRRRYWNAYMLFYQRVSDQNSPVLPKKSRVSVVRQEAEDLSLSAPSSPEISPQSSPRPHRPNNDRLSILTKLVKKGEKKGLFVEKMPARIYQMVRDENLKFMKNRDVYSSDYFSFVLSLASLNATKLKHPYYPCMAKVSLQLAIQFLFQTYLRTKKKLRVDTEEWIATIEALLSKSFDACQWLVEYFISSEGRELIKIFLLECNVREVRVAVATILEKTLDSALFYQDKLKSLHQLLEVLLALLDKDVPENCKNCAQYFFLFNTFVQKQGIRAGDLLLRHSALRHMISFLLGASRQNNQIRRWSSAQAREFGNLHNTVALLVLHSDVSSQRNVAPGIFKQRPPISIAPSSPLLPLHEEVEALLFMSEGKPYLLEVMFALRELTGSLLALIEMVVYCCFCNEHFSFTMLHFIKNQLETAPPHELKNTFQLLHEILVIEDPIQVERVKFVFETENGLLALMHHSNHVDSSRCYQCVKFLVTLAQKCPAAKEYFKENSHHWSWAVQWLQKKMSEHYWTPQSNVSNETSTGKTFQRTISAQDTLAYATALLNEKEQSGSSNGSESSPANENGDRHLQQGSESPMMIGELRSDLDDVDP
Summary of the method: as §1

USP25 = target: T3, USP25 (UniProt Q9UHP3)
T3 sequence (whole entry): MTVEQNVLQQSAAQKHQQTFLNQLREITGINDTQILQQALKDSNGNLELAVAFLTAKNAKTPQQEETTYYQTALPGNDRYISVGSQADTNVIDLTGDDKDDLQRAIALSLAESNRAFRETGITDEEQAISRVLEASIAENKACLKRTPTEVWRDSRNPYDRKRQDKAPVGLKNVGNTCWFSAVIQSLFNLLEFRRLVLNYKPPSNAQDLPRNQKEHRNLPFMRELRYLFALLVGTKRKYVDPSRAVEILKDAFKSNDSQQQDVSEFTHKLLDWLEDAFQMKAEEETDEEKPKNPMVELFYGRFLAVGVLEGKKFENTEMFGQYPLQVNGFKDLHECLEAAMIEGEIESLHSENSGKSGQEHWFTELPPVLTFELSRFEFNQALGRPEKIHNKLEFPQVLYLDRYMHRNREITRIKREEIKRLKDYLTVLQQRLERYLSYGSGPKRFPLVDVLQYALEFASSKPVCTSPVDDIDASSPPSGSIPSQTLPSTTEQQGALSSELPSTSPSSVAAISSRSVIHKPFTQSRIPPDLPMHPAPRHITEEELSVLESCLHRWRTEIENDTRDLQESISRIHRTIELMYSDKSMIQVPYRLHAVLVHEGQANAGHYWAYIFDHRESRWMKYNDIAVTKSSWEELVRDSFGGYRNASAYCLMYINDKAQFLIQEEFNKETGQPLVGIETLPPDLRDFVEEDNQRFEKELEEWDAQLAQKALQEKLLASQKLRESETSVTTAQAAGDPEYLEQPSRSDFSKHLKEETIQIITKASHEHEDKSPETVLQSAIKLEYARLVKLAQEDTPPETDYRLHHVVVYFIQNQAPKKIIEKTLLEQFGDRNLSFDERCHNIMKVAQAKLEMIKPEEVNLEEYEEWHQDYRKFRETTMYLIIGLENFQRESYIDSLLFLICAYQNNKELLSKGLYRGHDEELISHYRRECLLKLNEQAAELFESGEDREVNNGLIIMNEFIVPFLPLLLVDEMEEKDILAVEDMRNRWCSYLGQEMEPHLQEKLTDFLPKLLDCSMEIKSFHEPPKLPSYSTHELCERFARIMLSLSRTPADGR
Summary of the method: as §1

USP28 = target: T4, USP28 (UniProt Q96RU2)
T4 sequence (whole entry): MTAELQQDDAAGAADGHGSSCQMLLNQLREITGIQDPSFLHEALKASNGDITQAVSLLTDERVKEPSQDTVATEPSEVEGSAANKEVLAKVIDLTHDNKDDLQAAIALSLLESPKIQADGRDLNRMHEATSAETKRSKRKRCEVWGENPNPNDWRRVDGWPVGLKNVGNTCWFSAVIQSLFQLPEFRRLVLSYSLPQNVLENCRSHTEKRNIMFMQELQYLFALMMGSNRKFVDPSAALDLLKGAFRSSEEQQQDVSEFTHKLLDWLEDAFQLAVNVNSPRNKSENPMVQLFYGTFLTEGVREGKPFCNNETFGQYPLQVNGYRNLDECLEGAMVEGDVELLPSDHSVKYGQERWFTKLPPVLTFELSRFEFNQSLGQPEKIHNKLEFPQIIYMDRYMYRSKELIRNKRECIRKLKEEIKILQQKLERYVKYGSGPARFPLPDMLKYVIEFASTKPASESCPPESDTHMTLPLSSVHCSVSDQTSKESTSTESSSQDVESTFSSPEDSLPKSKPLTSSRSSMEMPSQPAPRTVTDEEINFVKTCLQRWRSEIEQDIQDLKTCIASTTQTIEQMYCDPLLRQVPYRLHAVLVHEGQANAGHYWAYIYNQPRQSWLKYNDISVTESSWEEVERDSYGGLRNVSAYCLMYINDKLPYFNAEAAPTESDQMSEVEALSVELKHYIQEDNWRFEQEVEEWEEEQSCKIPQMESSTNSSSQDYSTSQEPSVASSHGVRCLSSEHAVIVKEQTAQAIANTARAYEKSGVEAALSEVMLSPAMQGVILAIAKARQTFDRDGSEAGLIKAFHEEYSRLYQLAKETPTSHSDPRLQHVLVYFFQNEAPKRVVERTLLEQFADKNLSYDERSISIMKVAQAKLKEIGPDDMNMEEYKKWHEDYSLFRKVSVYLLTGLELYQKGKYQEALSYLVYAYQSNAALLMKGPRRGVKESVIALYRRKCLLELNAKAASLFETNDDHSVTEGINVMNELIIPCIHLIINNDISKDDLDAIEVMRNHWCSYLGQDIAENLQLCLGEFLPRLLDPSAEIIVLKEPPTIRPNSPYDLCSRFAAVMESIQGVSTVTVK
Summary of the method: as §1

Measured: log2 ratio of Biotin-Ahx-Ub-VS probe labelling

O=C(CCl)Nc1cccc(NC(=O)c2ccccc2)c1
inactive: USP19 0.0261 | USP22 0.406 | USP24 0.05 | USP25 -0.383 | USP28 -0.173
